Data taken from PubChem BioAssay AID651558 (National Center for Advancing Translational Sciences (NCATS), 2012).
The whole screen tested about 1,200 compounds, of which about 480 (40%) were called active. Roughly 29% stayed inconclusive and do not appear here. Calls come from the whole dose curve; as a rule, active = well fitted inhibition curve with a large enough effect; inconclusive = small, poorly fitted or top-dose-only effect; inactive = no such curve, though single readings can be large or run the other way. Some of the results follow.

Experiment: qHTS Assay to Find Inhibitors of Chronic Active B-Cell Receptor Signaling: Hit Validation in Primary Screen; note: nearly all actives have a fitted effect of over 75% in size
Settings: ABC-DLBCL IkB-luc/CBR ratio luminescence, 4 h; series mostly up to 46.1 µM
Outline: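 TMD8 ABC-DLBCL cells carrying doxycycline-inducible IkBa-green luciferase fusion and free red luciferase, 0.5% FBS, dosed 46 uM–3 nM with doxycycline for 4 h at 37C. Green/red luminescence ratio normalized to basal and 10 uM MG-132.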
Potency is the fitted concentration of half-maximal effect.

Which Potency does the source give for `COc1ccc(/C=C/C(=O)c2cc(F)ccc2OC(=O)c2ccccc2C)cc1OC` here?
The Potency was 1.3 µM (active).

With `CCc1ccc(S(=O)(=O)Nc2ccc(-c3ccc4nnc(C)n4n3)cc2)s1` as the compound, how does the Potency read?
Its Potency is 14.6 µM (active).

For `NC(=S)N/N=C/c1ncc(C(F)(F)F)cc1Cl`, which Potency is on record?
Its Potency is “inactive”.

With `CCOc1ccccc1NC(=O)Cn1nnc(C(=O)NCc2cccs2)c1N` as the compound, how does the Potency read?
Its Potency is 2.59 µM (active).

Which Potency does the source give for `CC1=Nc2cc(C(=O)NC3CCCCC3)ccc2Sc2ccc(Cl)cc21` here?
The Potency was 2.31 µM (active).

Which Potency does the source give for `Cc1noc(C)c1CSc1ccc2ccccc2n1` here?
The Potency was “inactive”.

Which Potency does the source give for `CCc1nnc(NC(=O)CSc2nnc(-c3ccccc3NC(=O)c3ccccc3)o2)s1` here?
The Potency was “inactive”.

With `O=Cc1cc2ccccc2nc1SCc1ccc(Cl)c(Cl)c1` as the compound, how does the Potency read?
Its Potency is “inactive”.

With `CCN(CC)c1ccc(NC(=O)c2cc(OC)cc(OC)c2)c(C)c1` as the compound, how does the Potency read?
The Potency was 6.51 µM (active).

With `Cc1ccc(N2C(=O)c3cccc4c(N)ccc(c34)C2=O)c2cccnc12` as the compound, how does the Potency read?
The Potency was 0.461 µM (active).

For `O=c1[nH]c(-c2ccccn2)nc2sc(-c3ccccc3)cc12`, which Potency is on record?
The Potency was 2.31 µM (active).

With `N#CC1=C(N)OC2=C(CCc3ccccc32)C1c1ccccc1` (stereo not drawn) as the compound, how does the Potency read?
Its Potency is 2.59 µM (active).

For `S=C(Nc1ccccc1)c1nc2ccccc2s1`, which Potency is on record?
The Potency was “inactive”.

With `CS(=O)(=O)C1=C(O)C(=O)N(c2ccccc2)C1c1ccccc1` (stereo not drawn) as the compound, how does the Potency read?
The Potency was “inactive”.

Which Potency does the source give for `COc1ccc(C2=Nn3c(nnc3-c3ccc(OC)cc3)SC2)cc1` here?
Its Potency is 14.6 µM (active).

Which Potency does the source give for `COc1cc(-c2noc(C)c2-c2ccc3[nH]ccc3c2)cc(OC)c1OC` here?
Its Potency is 14.6 µM (active).

For `FC(F)(F)c1nnc2ccc(Cl)nn12`, which Potency is on record?
The Potency was “inactive”.

Which Potency does the source give for `COC(=O)COc1cccc2c(=O)n(CC(=O)NCc3ccccc3)ccc12` here?
Its Potency is 9.2 µM (active).

For `Cc1ccc(OCCN2C(=O)C(=O)c3cc(C)ccc32)cc1`, which Potency is on record?
The Potency was 20.6 µM (active).

For `Cc1cccc(NC(=S)NNC(=O)CCn2cc(C)cn2)c1`, which Potency is on record?
Its Potency is “inactive”.

Which Potency does the source give for `Cc1c(C(=O)N/N=C/c2ccc(Cl)cc2)[nH]c2ccc(Cl)cc12` here?
The Potency was 0.731 µM (active).

For `COc1ccc(Nc2cc(C)nc(-n3nc(C)cc3C)n2)cc1`, which Potency is on record?
The Potency was 7.31 µM (active).

For `Cc1cccc(NC(=O)c2ccc(C(=O)Nc3cccc(C)c3)nc2)c1`, which Potency is on record?
Its Potency is 10.3 µM (active).

With `CCOC(=O)c1c(C)c(C(=O)OCC)n(C)c1C` as the compound, how does the Potency read?
Its Potency is 6.51 µM (active).

Which Potency does the source give for `CCC1CCCCN1C(=S)NC(=O)c1cccs1` (stereo not drawn) here?
Its Potency is “inactive”.

Which Potency does the source give for `Cc1ccc(NS(=O)(=O)c2ccc(-c3cnc(C4CC4)o3)cc2)c(C)c1` here?
The Potency was 3.26 µM (active).

With `O=C(c1ccc(CS(=O)c2ccccc2Cl)o1)N1CCN(c2ccccc2)CC1` (stereo not drawn) as the compound, how does the Potency read?
The Potency was 14.6 µM (active).

With `CC[C@]1(O)C[C@@H]2CN(CCc3c([nH]c4ccccc34)[C@@](C(=O)OC)(c3cc4c(cc3OC)N(C)[C@H]3[C@@](O)(C(=O)OC)[C@H](OC(C)=O)[C@]5(CC)C=CCN6CC[C@]43[C@@H]65)C2)C1` as the compound, how does the Potency read?
Its Potency is 0.0461 µM (active).
